Experimental data from the supplement of paper PMC11417369.
In all, about 25,000 sequences were measured (“ln(normalized median fluorescence intensity)”: median about 6.7, highest 2% from about 10 on). Many of the other results were omitted from the sample, so the highest values are more common in it than they were.

Tested on: PfHDP1 homeodomain (GST-tagged)
Assay: gcPBM binding intensity (ln(normalized median fluorescence intensity)); higher = stronger DNA binding
Method in brief: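 GST-fused DNA-binding domains of P. falciparum, expressed in E. coli, were applied at about 25 μg on average for 1 h to an Agilent 4 × 180k array of primer-extended double-stranded 36-bp intergenic genomic probes and negative controls. Binding intensity is the highest Masliner-normalised natural-log median intensity across replicate spots of either probe orientation, measured with Alexa488 anti-GST antibody and a 488 nm scan.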

Sequence	gcPBM binding intensity (ln)
TCTTATTAAAATATTTATATAGGTAATCACAATATT [GTGCAC_negctrl_site568]	6.37
TACCAAAAAAAAAAAAATAAAAATAAAAAAAAAAAT [CACACA_negctrl_site1714]	6.27
CATTTGCACCCGCACACACACATAAAAAGAAAAATA [CACACA_site4350]	10.7
TTTATTGCTCTATATGCACACCTTAATTCTTCATTT [CACACA_site8682]	11.1
TATTGTATTTCATATTGTACTAAAAAAAAAAAAAAG [XGTACX_site6694]	6.24
GTTTATGTTAAACCATGTACTTAATATTTTATTCTT [XGTACX_site3761]	6.29
TATATATATTAAAAACGTACAAAATAAGAATTAATT [XGTACX_site5979]	6.8
TCATAAACATTATGCACACAAAAATAAAAAAAAATA [CACACA_site1115]	10.2
TGTATTATATATACACAAATATTTATGTGTGTGTTT [XGTACX_negctrl_site475]	6.71
TATTCGAACAAAAATACATGCACATATGCATAATAA [TGCATGCA_site171]	10
AAAAGGAACGGACACACACACATATATATATATATA [CACACA_site5894]	9.45
TATATATATTTTTGTGTGCACTATAATATGAAAATA	10.3
AGATAAAATATATATGCACACACATATATATTTCAT [CACACA_site9183]	9.16
TTATATTAAAAAAGATGTACGTTTAGGAAAAATATA [XGTACX_site7456]	6.53
AAAGTAGGCTTATATGCACACTTTGAAATATTATAA [CACACA_site5117]	9.77
AATAATAAAAAATATACACACATATATAAATAAATA [CACACA_site6164]	6.35
CCACGTATACGATGCACACGTATGCTTTATATATAG [CACACA_site4108]	8.58
TTTTTTTATATAGACACAAAAGAAAATTACATATAC [CACACA_negctrl_site235]	6.49
AATATAAAAATGCACACACACAAAAAAAAAAAAAAA [CACACA_site6546]	9.21
AAAGTTTTTATAAAAAAAAAAATAAATACCATATAT [XGTACX_negctrl_site113]	6.5
AAAATTAACCGTAACACACACACATATAAATATGTA [CACACA_site7791]	6.55
AACAAATGTTAAATGTTTAAGGAGAAAATAAAGACA [CACACA_negctrl_site1163]	6.75
AAAATCATTCCAAAGACATGCATTTTGCAAATAAAA [TGCATGCA_site461]	9.22

Sequence	gcPBM binding intensity (ln)
TTATATAAAGAATGTACACACAGAAATGCACCCACA [CACACA_site2282]	9.38
TTTTTCATATTATACTTTTATATACATATATAAAAA [XGTACX_negctrl_site281]	6.49
AATGTAGAAATGGGTGCACACACATATATAATATAT [CACACA_site8799]	10.2
CTTGTCATTTGGCACACACACATGTATAGGTTATTA [CACACA_site5656]	6.72
GTTCTTTCAAATTATACACACCAAAAAAAAAAAAAA [CACACA_site5660]	6.62
TAATTTTTCCTTTTTGCACACATTAACGTCGACGAA [CACACA_site4025]	10.8
TATATCTTACTTTTTGCACACACTAATATTATTGTT [CACACA_site1640]	10.1
TATAAACCTTTTTGCACGCACACAAAAAAAAAATAA [CACACA_site168]	9.61
CACTTTTTTTAAATGTGTACGTATATGAAAATATCA [XGTACX_site4854]	6.38
ATGTATGTTTGTTATGCACACAAATGCATCTTATTT [CACACA_site8861]	10.3
AAATATTATAATAATTGTACTATATATACAGTTATT [XGTACX_site1963]	6.39
TGCACAAAGTTATGCACACACCTAAAATTAATTTTT [CACACA_site7385]	10.5
TTTTGTACATCTTTTGCACACGTAATGTTATTATAA [CACACA_site1259]	10.6
TGAATAATATACATACGTACATACATATATATAATA [XGTACX_site1302]	6.17
TTCTTTGTAGTATATTAACACACAACTGTTTATAAT [CACACA_site9305]	6.67
TGTAATCAAAAAAATAGTACATAAATTGTGTATACT [XGTACX_site5908]	6.57
TTTGAATACTGAATGGTGCAAATTGTTCTCCCCATG	10.5
ACCCATTGCTCACGTGCACACATAGAAAAATAATTC [CACACA_site4389]	10.7
ATATATATAAAATGTTGTACATATATATAAATAATA [XGTACX_site1661]	6.15
TATTTATGCACGCGTGCACACACATATGAAAAAAGG [CACACA_site9090]	10.9
AGCATTTTTCATTTTGCACACATGTTTTATGGGTAT [CACACA_site5839]	10.5
AAAAAAAAAAGACATGCATACGCTAATTTTTAGTTG [TGCATGCA_site300]	5.98
TTGTATTATATTGTATTATGTTTAAATGAAAAAAAA [CACACA_negctrl_site662]	6.46

Sequence	gcPBM binding intensity (ln)
AGGAAAATTATGAATGGTACAGAATATATTAGGAGA [XGTACX_site6282]	7.46
AAAAAAAAAAAAAACACACACAAATTTAATATATAT [CACACA_site1695]	6.64
TTTATTTTATCATTTGCACACGCACCCCCACATAAA [CACACA_site8007]	10.2
TTATATTATATATATGTGCACATTTTTAAACTTGGA	10.7
GTAATATCAATATAAAGTACACACTATAGTATGTAT [XGTACX_site4714]	6.4
CATTATGTTGTAAATACACACATACATATACATACA [CACACA_site8143]	6.76
TTATATTTTTTAATTACACACAATTTTTATAAATAT [CACACA_site4148]	6.66
TATATATATATTTTTGCACACATTTTTTAAGGTACA [CACACA_site2145]	10.3
TAGTATTATTATTATGCACACAAAAATATTTATACA [CACACA_site9219]	10.4
TTTTATATTTTATGCACACTTATAAGAAATATGTAC [CACACA_site3040]	10.6
AAGGTGGGAAAAAATAGTACACAACAAAAATGTATG [XGTACX_site8741]	6.64
CTTAAATTTTTAAATACACACATACACCCATACACA [CACACA_site4461]	7.25
GTAGGCATTAAAAAATGTACAAAATATTATGAATTG [XGTACX_site1615]	6.32
CTTTATATATATTGCGTGCACATTTTTTTTTTTTTT	9.4
TTCTTTTTTCGACACACACACACAAGAAGATATATA [CACACA_site7456]	7.11
ATATTAAGTTTTATTACACACTCTCAATTTTTATTT [CACACA_site4206]	6.63
ATATTTTTATATAATGAACACACATATTATATCATT [CACACA_site8446]	6.22
TTCTTAATATTGCATGCACACTATATAATAATTGAA [CACACA_site4720]	9.18
CCATTTTAAATATGCACACAGATGCACTAACACATT [CACACA_site5099]	10.6
AGAAAAAAAATGTATACACACAAATATAAAGAAGGA [CACACA_site3806]	7.09
TTATAATAGTTAATATGTACATATTTAATAAATAAT [XGTACX_site3183]	6.23
TAGATCATAACAATTGCACACATTTGCATTTATATT [CACACA_site1562]	10.1
TTTGATGGTACACGTACACACCTTGCAAATATTTTT [CACACA_site4645]	7.13

Sequence	gcPBM binding intensity (ln)
AAAAAAAAAAAAAGCACACACACATATGCGTATATA [CACACA_site953]	6.43
AAAAAATAGAATATGGGTACTAAAAAGATACAAACA [XGTACX_site4464]	6.84
TAAGAAATAAATAGTACACACATAGACACCCACCGA [CACACA_site1516]	7.1
GTTCTAATATATTGCACACGTAAAAATATAGGTAAT [CACACA_site886]	10.6
TTAACAAATAAATGCACACATATATATAAATAATAT [CACACA_site28]	9.43
TTTATTTATTTAATTACACACGAACATATAACCATT [CACACA_site7952]	6.8
TTTTTTTTTTTTAATGCACACAATATATAATATGTA [CACACA_site3694]	10.2
TTATGTAGTATAATGAGTACTAAATATAGATATGTT [XGTACX_site6335]	6.56
ATATTATACGCATATGTGCGCATACATTTTTTTGCA [GTGCAC_site9540]	7.53
TCTTTCCTTATTAAAACACACAAATACATTATTTAA [CACACA_site2147]	6.7
ATATATATATATATATGTACATATTTTTAATTATAA [XGTACX_site7444]	9.45
TATTTGAAAGCCAATTGTACTTTAGTTTTTGAAACA [XGTACX_site5542]	5.98
TTTCCGTATAATTTTGCACACGAATATAAATTTGAT [CACACA_site137]	10.3
GTGCATATATGATATACACACAATATAATAGTATGT [CACACA_site2460]	7.18
ATGAAAATTTATATTGCACACATAGGGAATAAAAAA [CACACA_site8667]	10.4
TTTTTAATTTTGTGGGTGCTTTCGTGTTATTATATA	7.23
TTAAAAAACCTTAGATGTACAGTTATATATAAAATA [XGTACX_site6688]	6.37
TATATATCAATATGCACACACAAGAAGTAATTATAA [CACACA_site7487]	9.74
TTTGTTTTTTTGAGAGTGCAATATATATAAAAAGGG [GTGCAC_site9691]	9.35
TACAATTTAAAACACACACACAATAATACATATATA [CACACA_site1251]	6.89
TATATAGATATGATAGTGCATTTTTAGAAAACATAA [GTGCAC_site9962]	7.95
ATATAGTTGTCATATTGTACACTTTAGGGTTGGTTA [XGTACX_site7339]	6.64
